From PubChem BioAssay (NCATS)
Results filed as inconclusive are left out. Entries that show only a call come without a potency. The source made the active and inactive calls. The call rests on the fitted dose curve; in most records, active means well fitted curve in the direction sought with a large enough effect; inconclusive means small, poorly fitted or top-dose-only effect, or another doubt; inactive means no such curve, though single readings can be large; an effect the other way counts as inactive or inconclusive.

Experiments:
UISO = assay: qHTS assay to identify novel small-molecules to repurpose for Merkel cell carcinoma treatment (AID 1296009); conditions: MCC and control cell lines, CellTiter-Glo viability, 72 h; series mostly up to 46 µM; further: nearly all actives have a fitted effect of over 60% in size
Outline: (§1)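 Cells exposed to NPC (8-point) and MIPE (11-point) compound dilutions for 72 hr at 37 degree celsius; viability read by CellTiter-Glo luminescence, normalized to no-cell and DMSO in-plate controls.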

C33A = assay: Primary qHTS to identify gynecologic anti-cancer compounds using libraries of approved drugs and bioactive compounds (AID 1345084); conditions: Gynecologic cancer cell panel viability, ATPlite luminescence, 48 h; series mostly up to 57.5 µM; further: nearly all actives have a fitted effect of over 55% in size
Outline: (§2)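 Cells, 1,000 per well, were allowed to settle for 16 h at 37 C before compound addition. Five concentrations were tested for 48 h, and viability was read by ATPlite luminescence after 15 min at room temperature.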

CASKI = assay: as above; conditions: Gynecologic cancer cell panel viability, ATPlite luminescence, 48 h; series mostly up to 57.5 µM
Outline: as §2

Es-2 = assay: as above; conditions: Gynecologic cancer cell panel viability, ATPlite luminescence, 48 h; series mostly up to 57.5 µM
Outline: as §2

HeLa = assay: as above; conditions: Gynecologic cancer cell panel viability, ATPlite luminescence, 48 h; series mostly up to 57.5 µM
Outline: as §2

Hek293T = assay: as above; conditions: Gynecologic cancer cell panel viability, ATPlite luminescence, 48 h, control line for the selectivity index; series mostly up to 57.5 µM
Outline: as §2

WaGa = assay: qHTS assay to identify novel small-molecules to repurpose for Merkel cell carcinoma treatment (AID 1296009); conditions: MCC and control cell lines, CellTiter-Glo viability, 72 h; series mostly up to 46 µM; further: nearly all actives have a fitted effect of over 60% in size
Outline: as §1

CAOV3 = assay: Primary qHTS to identify gynecologic anti-cancer compounds using libraries of approved drugs and bioactive compounds (AID 1345084); conditions: Gynecologic cancer cell panel viability, ATPlite luminescence, 48 h; series mostly up to 57.5 µM; further: nearly all actives have a fitted effect of over 55% in size
Outline: as §2
Potency means the concentration at half of the fitted maximal effect.

Question: For `C=CC(=O)N1CCC[C@@H](n2nc(-c3ccc(Oc4ccccc4)cc3)c3c(N)ncnc32)C1`, which Potency (UISO) is on record?
Answer: Its Potency is “inactive”.

Question: What about the Potency (C33A) of the same compound?
Answer: The Potency was “inactive”.

Question: What about the Potency (CASKI) of the same compound?
Answer: The Potency was “inactive”.

Question: And the Potency (Es-2)?
Answer: Its Potency is “inactive”.

Question: What about the Potency (HeLa) of the same compound?
Answer: The Potency was “inactive”.

Question: What about the Potency (Hek293T) of the same compound?
Answer: Its Potency is “inactive”.

Question: With `Nc1ccc(C(=O)c2cc3c(ccc4ccccc43)[nH]2)cc1` as the compound, how does the Potency (WaGa) read?
Answer: The Potency was 8.33 µM (active).

Question: For `OCc1ccc(-c2ccc(-c3ccc(CO)s3)o2)s1`, which Potency (C33A) is on record?
Answer: The Potency was “inactive”.

Question: And the Potency (HeLa)?
Answer: Its Potency is “inactive”.

Question: What about the Potency (Hek293T) of the same compound?
Answer: The Potency was 1.41 µM (active).

Question: With `Cn1cc(-c2ccncc2)c(-c2ccc(OCc3ccc4ccccc4n3)cc2)n1` as the compound, how does the Potency (CAOV3) read?
Answer: The Potency was “inactive”.

Question: And the Potency (CASKI)?
Answer: Its Potency is “inactive”.

Question: What about the Potency (Es-2) of the same compound?
Answer: The Potency was “inactive”.

Question: What about the Potency (HeLa) of the same compound?
Answer: Its Potency is “inactive”.

Question: What about the Potency (Hek293T) of the same compound?
Answer: Its Potency is “inactive”.

Question: `Cc1cn(-c2cc(NC(=O)c3ccc(C)c(Nc4nccc(-c5cccnc5)n4)c3)cc(C(F)(F)F)c2)cn1` was tested. Which Potency (C33A) did it give?
Answer: Its Potency is “inactive”.

Question: What about the Potency (CAOV3) of the same compound?
Answer: The Potency was “inactive”.

Question: And the Potency (CASKI)?
Answer: Its Potency is “inactive”.

Question: And the Potency (Es-2)?
Answer: The Potency was “inactive”.

Question: What about the Potency (HeLa) of the same compound?
Answer: Its Potency is “inactive”.

Question: What about the Potency (Hek293T) of the same compound?
Answer: The Potency was “inactive”.

Question: Which Potency (UISO) does the source give for `O=C(c1ccc(Nc2nccc(-c3cc4ccccc4s3)n2)cc1)N1CCC(N2CCCC2)CC1` here?
Answer: Its Potency is 18.7 µM (active).

Question: And the Potency (C33A)?
Answer: Its Potency is “inactive”.

Question: What about the Potency (CASKI) of the same compound?
Answer: Its Potency is “inactive”.

Question: What about the Potency (Es-2) of the same compound?
Answer: Its Potency is “inactive”.

Question: And the Potency (HeLa)?
Answer: The Potency was “inactive”.

Question: And the Potency (Hek293T)?
Answer: Its Potency is “inactive”.

Question: With `Nc1ncnc2c1c(-c1cccc(OCc3ccccc3)c1)cn2C1CC(CN2CCCC2)C1` (stereo not drawn) as the compound, how does the Potency (UISO) read?
Answer: Its Potency is 10.5 µM (active).

Question: And the Potency (C33A)?
Answer: The Potency was “inactive”.

Question: And the Potency (Es-2)?
Answer: Its Potency is “inactive”.

Question: Which results are given for `COc1cc2c(Oc3ccc(NC(=O)C4(C(=O)Nc5ccc(F)cc5)CC4)cc3F)ccnc2cc1OCCCN1CCOCC1`?
Answer: Potency (UISO): 6.62 µM (active); Potency (CAOV3): 10 µM (active); Potency (Es-2): 25.1 µM (active); Potency (HeLa): 6.31 µM (active); Potency (Hek293T): 7.94 µM (active)

Question: `COc1cc(OC2CCN(C)CC2)ccc1Nc1ncc2c(n1)n(C1CCCC1)c(=O)n2C` was tested. Which Potency (WaGa) did it give?
Answer: The Potency was 23.5 µM (active).

Question: Which results are given for `N#CCNC(=O)c1ccc(-c2ccnc(Nc3ccc(N4CCOCC4)cc3)n2)cc1`?
Answer: Potency (UISO): 14.8 µM (active); Potency (C33A): inactive; Potency (CASKI): inactive; Potency (HeLa): inactive

Question: `Cc1cc(C(=O)N2CCN(c3cccc(Cl)c3)CC2)n(-c2ccccc2)n1` was tested. Which Potency (UISO) did it give?
Answer: Its Potency is 1.66 µM (active).

Question: What about the Potency (CAOV3) of the same compound?
Answer: The Potency was “inactive”.

Question: And the Potency (Es-2)?
Answer: Its Potency is 11.2 µM (active).

Question: What about the Potency (HeLa) of the same compound?
Answer: The Potency was 8.91 µM (active).

Question: Which results are given for `CC(=O)Nc1nc(C)c(-c2ccc(Cl)c(S(=O)(=O)NCCO)c2)s1`?
Answer: Potency (WaGa): 5.9 µM (active); Potency (CAOV3): 14.1 µM (active); Potency (CASKI): 12.6 µM (active)

Question: For `Nc1cccc(-c2cc3c(Oc4cccc(O)c4)ncnc3[nH]2)c1`, which Potency (UISO) is on record?
Answer: Its Potency is “inactive”.

Question: And the Potency (C33A)?
Answer: The Potency was “inactive”.

Question: And the Potency (Es-2)?
Answer: Its Potency is “inactive”.

Question: Which results are given for `COc1cc2nccc(Oc3ccc(NC(=O)C4(C(=O)Nc5ccc(F)cc5)CC4)cc3)c2cc1OC`?
Answer: Potency (WaGa): 2.09 µM (active); Potency (Es-2): inactive; Potency (HeLa): inactive; Potency (Hek293T): inactive

Question: Which Potency (C33A) does the source give for `Cc1ccc(C(=O)Nc2ccc(CN3CCN(C)CC3)c(C(F)(F)F)c2)cc1C#Cc1cnc2cccnn12` here?
Answer: Its Potency is 25.1 µM (active).

Question: And the Potency (CASKI)?
Answer: The Potency was 14.1 µM (active).

Question: And the Potency (Es-2)?
Answer: The Potency was 8.91 µM (active).

Question: And the Potency (HeLa)?
Answer: Its Potency is 11.2 µM (active).
